From PubChem BioAssay AID1362 (SRMLSC, 2008)
The whole screen tested about 190,000 compounds, of which about 4,000 (2.1%) were called active. Cut-off read from the data, not from the text of the source: active = inhibition above about 58%; inactive = the rest, inconclusive results apart; tested in S. cerevisiae. The sample as a whole holds a higher share of actives than the screen did.

Assay: growth inhibition of WT strain, primary screen, mitochondrial fusion inhibitor project, WT and mutant strains, chemical genetic (AID 1362)
Details: mitochondrial fusion phenotypic screen, at 10 µM
[1] = WT strain, growth inhibition, stronger effect = higher value

Compound	inhibition [1]	inhibition (mutant strain inhibition)
O=C(CCn1ccc([N+](=O)[O-])n1)Nc1nccs1	-14.4% (inactive)	2.54%
CC(=O)NCC(=O)N(Cc1ccco1)C1(C(=O)NC2CCCC2)CCCCC1	-0.52% (inactive)	10.2%
CCOc1cc(N2CCOCC2)c(OCC)cc1NC(=O)c1cc(C)nc2ccccc12	-14.2% (inactive)	-29.4%
Cc1ccc(NC(=O)c2csc3c2CCCC3)cc1	11.5% (inactive)	21.5%
CCC(C)(C)c1ccc(Oc2ccc(NC(=O)COC(=O)C3=COCCO3)cc2)cc1	60.5% (active)	33.7%
C/C(=N/NC(=O)c1ccc(Br)o1)c1ccc(C)o1	-7.01% (inactive)	-8.07%
O=C(CSc1nnc(-c2cccs2)n1-c1ccccc1)N1CCN(C(=O)c2ccco2)CC1	-17.6% (inactive)	-21.2%
COCCNC(=O)CCCn1c(=O)c2ccccc2n(Cc2cccc([N+](=O)[O-])c2)c1=O	5.52% (inactive)	6.42%
CCOC(=O)c1cnc(-n2nc(C)cc2C)nc1-n1nc(C)cc1C	-11.1% (inactive)	-5.08%
Cc1ccc(NC(=S)N(Cc2ccco2)C(C)c2cccs2)cc1 (stereo not drawn)	75.8% (active)	51.5%
CN(CCc1cn[nH]c1)C(=O)CC1C(=O)NCCN1Cc1cccc(Oc2ccccc2)c1 (stereo not drawn)	0.86% (inactive)	0.64%
CCOC(=O)c1ccc[n+](CC(=O)Nc2ccccc2OC(F)F)c1	-21.9% (inactive)	-5.87%
CN1CCCN(C(=O)C2CCCCC2)CC1	2.94% (inactive)	-4.71%
Cc1cccc(C(=O)NCC(=O)OCC(=O)N2CC3(C)CC2CC(C)(C)C3)c1 (stereo not drawn)	-4.43% (inactive)	5.06%
CCN1CCN(C(C(=O)NC2CCCC2)c2cc3c(cc2[N+](=O)[O-])OCO3)CC1 (stereo not drawn)	2.26% (inactive)	-2.37%
Cc1nc(SCC(=O)Nc2cc(C)on2)c2c3c(sc2n1)CCCC3	21.1% (inactive)	31.1%
Cc1nc2ccccc2c2oc(C(=O)NCC3CCCO3)cc12 (stereo not drawn)	1.66% (inactive)	-8.79%
CCN(CC)CCN(C(=O)c1ccc(N2C(=O)CCC2=O)cc1)c1nc2cc3c(cc2s1)OCO3	2.8% (inactive)	-0.18%
CC(=O)Nc1cccc(-c2cnc3ccccc3n2)c1	13.3% (inactive)	9.81%
C=CCNC(=O)COC(=O)CNC(=O)c1cc(Cl)cc([N+](=O)[O-])c1	-6.93% (inactive)	10.8%
O=C(Nc1ccnc(-c2ccncc2)n1)c1cccs1	-10.3% (inactive)	11%
CN1C2CCC1/C(=C\c1ccccc1Cl)C(=O)/C2=C\c1ccccc1Cl	60.7% (active)	32.3%

Compound	inhibition [1]	inhibition (mutant strain inhibition)
Cc1ccc(C(=O)N2CCCC(c3ccccc3)=N2)cc1	10.8% (inactive)	2.44%
CCC1(C)Cc2c(sc3nc(SC)nc(N)c23)CO1 (stereo not drawn)	-20.9% (inactive)	-10.7%
Cc1c(Cl)cccc1NC(=O)CC1SC(=NCC2CCCO2)NC1=O (stereo not drawn)	-15.1% (inactive)	19%
CCN(C(=O)CN1CCN(Cc2ccccc2)CC1)c1c(N)n(Cc2ccccc2)c(=O)[nH]c1=O	-4.65% (inactive)	11.9%
Cc1ccc(-c2nnn(CC(=O)N(Cc3ccco3)C(C(=O)NC(C)(C)C)c3ccncc3)n2)o1 (stereo not drawn)	-1.04% (inactive)	-4.44%
COc1ccc(NC(C)=O)cc1NC(=O)CN1CCN(C2c3ccccc3-c3ccccc32)CC1	60.1% (active)	41.5%
CC(=O)n1cc([C@@H]2C=C(C(=O)N3CCN(Cc4ccc5c(c4)OCO5)CC3)O[C@H](OCc3ccc(CO)cc3)C2)c2ccccc21	1.15% (inactive)	3.61%
CC1CCN(C(=O)c2ccc(CSc3ccc(Cl)cc3)cc2)CC1	75.2% (active)	26.4%
CCC(=O)c1ccc(OCC(O)CN2CCN(c3cccc(C(F)(F)F)c3)CC2)cc1 (stereo not drawn)	10.7% (inactive)	17.1%
Cc1cccc(NC(=S)Nc2ccc3cn[nH]c3c2)c1	3.94% (inactive)	-1.45%
O=C1COc2ccc(NC(=O)N3CCN(c4ccc(F)cc4)CC3)cc2N1	74.7% (active)	0.98%
Cc1ccc2cc(C#N)c(NCCNC(=S)NCCCN3CCOCC3)nc2c1	10.9% (inactive)	3.33%
OC(COc1ccccc1)Cn1cc(Br)cn1 (stereo not drawn)	5.35% (inactive)	-3.45%
OCC1(CCc2ccccc2)CCN(Cc2ccc3nsnc3c2)CC1	9.84% (inactive)	25.4%
COc1cc(Cl)c(C)cc1NC(=O)CSc1nnc(-c2cccnc2)n1Cc1ccco1	2.54% (inactive)	2.3%
Cc1ccc(SCCC(=O)OCC(=O)Nc2ncc(Cl)cc2Cl)cc1	2.29% (inactive)	2.8%
O=C(COc1ccccc1[N+](=O)[O-])NC1CC1	-0.95% (inactive)	8.16%
O=C(CC1C(=O)NCCN1Cc1ccc(-c2ccccc2)cc1)NCC1CCOCC1 (stereo not drawn)	-14.8% (inactive)	-10.2%
Cc1ccccc1NC(=O)NNC(=O)OC(C)(C)C	-2.03% (inactive)	-7.53%
Cc1n[nH]c(=O)n1-c1ccc(C(C)C)cc1	-5.29% (inactive)	-2.69%
CCc1ccccc1NC(=O)c1cccs1	2.87% (inactive)	-2.72%
COc1cc(/C=N/O)cc(Br)c1OCc1cccc(Cl)c1	91.4% (active)	76.3%
